Screening results from PubChem BioAssay.
A selection: hits, their analogues and other compounds. The true share with any hit is near 5.9%.
HSF-1 act: increases HSF-1 driven luciferase reporter signal | NIH3T3-HGL HSF-1 luciferase reporter, MG132, 8 h; 100% = twice DMSO control signal | activation, % at 9 µM | 300,000 compounds, 1.7% hits | AID 504408;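 active = mean replicate activation of at least 50% with a set share of replicates each reaching 50%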;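 also: 0% = median of the neutral control wells and 100% = twice that signal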
GAA850 FXN act: increases GAA850 frataxin promoter reporter activity | HEK293 lucGAA850 FXN promoter luciferase reporter, 24 h; percent of 10 µM SAHA response | activation, % at 6 µM | 360,000 compounds, 0.56% hits | AID 540364;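 active = activation above the average of all compounds screened plus 3 SD, cutoff fixed separately per campaign, cut at about 7.5% in these data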;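 also: 0% = DMSO wells and 100% = 10 µM SAHA wells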
HSF1 inhib: HSF1 inhibition; NIH3T3-HGL HSE-luciferase, MG132-induced, luminescence 8 h; hits give low values; AID 2098; activity change, negative = inhibition, % at 7.5 µM (by protocol); 300,000 compounds, 0.77% hits;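 active = more than half of replicate wells show activity change below -50%, luminescence cut by over half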;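 also: luciferase reports HSF-1 transcriptional activity via heat shock element; 0% = median of DMSO wells and -100% = zero luminescence signal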
AHR activator: activates the human aryl hydrocarbon receptor | P35869 | AHR-responsive luciferase reporter cells, luminescence | activation, % at 5 µM | 320,000 compounds, 2.5% hits | AID 2796; in the data active = activation above about 47%;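 also: 0% = vehicle wells and 100% = reference agonist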
HSP90 refold inh: blocks HSP90-mediated luciferase refolding in reticulocyte lysate; Rabbit reticulocyte lysate, luciferase refolding luminescence, 3 h; inhibition, % at 5.6 µM; 290,000 compounds, 0.91% hits;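 active = inhibition above the screen-wide mean plus 3 SD, computed separately per campaign, cut at about 16% in these data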;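 also: 0% = DMSO wells and 100% = 60 µM geldanamycin wells; inhibitors lower the luminescence because luciferase stays unfolded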
NR0B1 inh: inhibitors of human orphan nuclear receptor DAX1 (NR0B1); 340,000 compounds, 0.99% hits; HEK293 Gal4-DAX1 luciferase reporter, luminescence; AID 504766; inhibition, % at 6.75 µM;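 active = inhibition above the mean over all tested compounds plus 3 SD, cut at about 4.2% in these data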;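 also: 0% = DAX1-transfected cells with DMSO and 100% = empty-vector control cells with DMSO; inhibition shows as a rise in luminescence from relieved DAX1 repression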
Target sequence (P51843 207-470 limits assumed): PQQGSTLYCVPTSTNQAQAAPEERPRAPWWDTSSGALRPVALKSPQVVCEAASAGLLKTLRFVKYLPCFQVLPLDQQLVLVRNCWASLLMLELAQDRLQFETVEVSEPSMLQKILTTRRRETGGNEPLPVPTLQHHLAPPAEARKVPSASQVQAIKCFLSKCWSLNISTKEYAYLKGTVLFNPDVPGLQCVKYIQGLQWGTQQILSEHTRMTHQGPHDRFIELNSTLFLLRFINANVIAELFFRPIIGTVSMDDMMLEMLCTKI
An asterisk follows results filed as active.

What do the screens show for `Cn1c(O)c(/C=C2\C=NN=C2c2ccccc2)sc1=S`?
HSF-1 act: 6; GAA850 FXN act: 4; HSF1 inhib: -1; AHR activator: 75*; HSP90 refold inh: 1; NR0B1 inh: 1

Results for CCC(=O)Nc1cccc(C2=NN(c3ccccc3)C(c3ccc(OC)cc3)C2)c1 (stereo unspecified) ?
HSF-1 act: 31; GAA850 FXN act: 0; HSF1 inhib: 1; AHR activator: 6; HSP90 refold inh: 6; NR0B1 inh: 2

How did O=C(NCC1CCCCC1)c1ccc(Br)o1 do in these assays?
HSF-1 act: -6; GAA850 FXN act: 3; HSF1 inhib: 0; AHR activator: 0; HSP90 refold inh: 3; NR0B1 inh: 0

How did O=C(OCCN1CCN(c2ncc(C(F)(F)F)cc2Cl)CC1)c1ccc(Cl)cc1 do in these assays?
HSF-1 act: -84; GAA850 FXN act: 0; HSF1 inhib: -80*; AHR activator: 1; HSP90 refold inh: -3; NR0B1 inh: 1

What do the screens show for `Cc1cccnc1CCNC(=O)CCc1nnc(CCc2ccccc2)o1`?
HSF-1 act: -17; GAA850 FXN act: 2; HSF1 inhib: -4; AHR activator: 1; HSP90 refold inh: 1; NR0B1 inh: 4.7*

What do the screens show for `CC1CCc2c(sc(NC(=O)c3nc4ncccn4n3)c2C#N)C1` (stereo unspecified)?
HSF-1 act: -34; GAA850 FXN act: 3; HSF1 inhib: -29; AHR activator: 2; HSP90 refold inh: 13; NR0B1 inh: 4.4*

Results for N#C/C(=C(/O)c1ccco1)c1nc2ccccc2[nH]1 ?
HSF-1 act: 24; GAA850 FXN act: 3; HSF1 inhib: -6; AHR activator: 24; HSP90 refold inh: -3; NR0B1 inh: 5.0*

How did N#CCSc1nc2ccccc2c2nc3ccccc3n12 do in these assays?
HSF-1 act: 68*; GAA850 FXN act: 3; HSF1 inhib: 36; AHR activator: 48*; HSP90 refold inh: 0; NR0B1 inh: 0

Results for O=C(OCc1nc2ccccc2s1)c1cccs1 ?
HSF-1 act: -10; GAA850 FXN act: 0; HSF1 inhib: 9; AHR activator: 16; HSP90 refold inh: 3; NR0B1 inh: 4.9*

Results for Cc1ccn2cc(CSc3ccccc3)nc2c1 ?
HSF-1 act: 53*; GAA850 FXN act: 1; HSF1 inhib: 42; AHR activator: -3; HSP90 refold inh: 4; NR0B1 inh: 2

Results for Cc1cccc(NS(=O)(=O)c2ccc(C(=O)NCC(c3ccccc3)N(C)C)cc2)c1C (stereo unspecified) ?
HSF-1 act: 1; GAA850 FXN act: -3; HSF1 inhib: 4; HSP90 refold inh: 0; NR0B1 inh: 0

What do the screens show for `COc1ccc(CNC(=O)CN(Cc2ccccc2)C(=O)CCC(=O)Nc2nccs2)cc1`?
HSF-1 act: 70*; GAA850 FXN act: -2; HSF1 inhib: 24; AHR activator: 0; HSP90 refold inh: 3; NR0B1 inh: 0

What do the screens show for `O=C(O)CSc1nnc(-c2cccs2)n1-c1ccc(Cl)cc1`?
HSF-1 act: -9; GAA850 FXN act: 0; HSF1 inhib: -14; AHR activator: -1; HSP90 refold inh: -5; NR0B1 inh: 0

How did Cc1ccc(OCC(=O)N/N=C\c2ccc(-c3cccc(C(=O)O)c3)o2)c(C)c1 do in these assays?
HSF-1 act: -9; GAA850 FXN act: 3; HSF1 inhib: -15; AHR activator: 10; HSP90 refold inh: 4; NR0B1 inh: -1

What do the screens show for `C[C@@H]1C(NC(=O)c2ccccc2)CC2CC1C2(C)C` (stereo partly specified)?
HSF-1 act: 73*; GAA850 FXN act: -2; HSF1 inhib: 21; AHR activator: 3; HSP90 refold inh: 0; NR0B1 inh: 0

Results for Cc1cc(-c2ccccc2)nc2cc(C(=O)NCCCn3ccnc3)nn12 ?
HSF-1 act: 14; GAA850 FXN act: 1; HSF1 inhib: 1; AHR activator: 66*; HSP90 refold inh: -1; NR0B1 inh: -1

How did Cc1ccc(-c2nn(-c3ccccc3)cc2C=C2C(=O)CC(C)(C)CC2=O)cc1 do in these assays?
HSF-1 act: 16; GAA850 FXN act: 3; HSF1 inhib: 16; AHR activator: -2; HSP90 refold inh: -1; NR0B1 inh: 0

Results for N#Cc1cc([N+](=O)[O-])ccc1NCCCn1ccnc1 ?
HSF-1 act: -2; GAA850 FXN act: 3; HSF1 inhib: -2; AHR activator: 37; HSP90 refold inh: -1; NR0B1 inh: 0
